JNK3 inh = JNK3 kinase activity inhibitors, primary screen, biochemical, human, purified enzyme. 60,000 compounds, 0.61% hits. AID 746, 2007. inhibition, % at 8 µM. HTS. Mitogen-activated protein kinase 10 (Homo sapiens), P53779; in the data active = inhibition above about 17%;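 also: 0% = DMSO and 100% = reference inhibitor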
Hsp90 block = tumor Hsp90 inhibitors, primary screen, cell lysate, fluorescence polarization, NCI-N417 lysate; Cy3B-geldanamycin FP displacement; inhibition, % at 30 µM; 64,000 compounds, 0.35% hits;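 active = inhibition above 50%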;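 also: 0% = tracer plus lysate wells and 100% = tracer alone without lysate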
ROCK2 inh = inhibitors of human ROCK2 kinase, primary screen, biochemical, high-throughput, luminescence. Rho-associated protein kinase 2 (Homo sapiens), O75116. purified ROCK2, Kinase-Glo ATP depletion luminescence. 60,000 compounds, 0.35% hits. inhibition, % at 6 µM;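 active = inhibition above the screen-wide mean inhibition plus 3 SD, cut at about 18% in these data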;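 also: plate controls were DMSO wells for no effect and Y-27632 control wells after no-enzyme background subtraction for full effect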
Target sequence (O75116 whole entry, looked up): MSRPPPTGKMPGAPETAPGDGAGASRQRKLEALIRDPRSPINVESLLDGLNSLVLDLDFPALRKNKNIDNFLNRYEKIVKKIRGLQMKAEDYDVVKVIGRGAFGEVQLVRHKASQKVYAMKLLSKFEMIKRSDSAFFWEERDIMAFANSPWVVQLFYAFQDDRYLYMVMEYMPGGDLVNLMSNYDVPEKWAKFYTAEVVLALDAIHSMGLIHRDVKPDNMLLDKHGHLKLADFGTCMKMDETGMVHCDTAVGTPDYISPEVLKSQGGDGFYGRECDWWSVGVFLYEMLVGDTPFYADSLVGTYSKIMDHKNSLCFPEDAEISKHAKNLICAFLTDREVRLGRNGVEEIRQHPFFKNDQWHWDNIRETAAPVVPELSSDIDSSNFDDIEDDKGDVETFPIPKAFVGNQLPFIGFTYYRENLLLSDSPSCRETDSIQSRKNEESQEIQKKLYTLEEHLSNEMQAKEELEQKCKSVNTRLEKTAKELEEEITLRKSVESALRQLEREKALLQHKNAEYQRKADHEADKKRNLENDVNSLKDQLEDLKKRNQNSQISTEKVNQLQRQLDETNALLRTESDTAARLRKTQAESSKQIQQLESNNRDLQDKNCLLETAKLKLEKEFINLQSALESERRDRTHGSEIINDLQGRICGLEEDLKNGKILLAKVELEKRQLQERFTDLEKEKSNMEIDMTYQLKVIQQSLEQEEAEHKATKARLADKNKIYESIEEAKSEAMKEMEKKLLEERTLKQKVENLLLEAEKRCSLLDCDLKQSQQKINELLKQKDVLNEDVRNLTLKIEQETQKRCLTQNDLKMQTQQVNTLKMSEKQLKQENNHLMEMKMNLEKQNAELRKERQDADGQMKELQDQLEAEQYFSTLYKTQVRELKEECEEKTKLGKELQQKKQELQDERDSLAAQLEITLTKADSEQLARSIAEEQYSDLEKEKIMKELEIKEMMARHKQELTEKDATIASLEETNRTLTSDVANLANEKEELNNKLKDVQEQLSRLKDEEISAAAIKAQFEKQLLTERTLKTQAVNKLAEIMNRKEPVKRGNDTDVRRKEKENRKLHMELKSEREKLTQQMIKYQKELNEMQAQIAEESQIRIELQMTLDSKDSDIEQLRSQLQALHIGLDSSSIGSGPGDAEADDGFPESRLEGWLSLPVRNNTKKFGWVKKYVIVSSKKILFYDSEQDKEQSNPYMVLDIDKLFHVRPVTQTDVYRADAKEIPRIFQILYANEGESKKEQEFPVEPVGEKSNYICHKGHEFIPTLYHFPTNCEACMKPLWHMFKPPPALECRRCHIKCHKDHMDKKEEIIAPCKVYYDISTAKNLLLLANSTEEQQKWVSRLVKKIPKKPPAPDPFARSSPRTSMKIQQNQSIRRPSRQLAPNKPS
DUSP1 inh = MKP-1 phosphatase inhibitors, primary screen, biochemical, in vitro; 65,000 compounds, 0.15% hits; AID 374, 2006; inhibition, %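 (compounds tested at a single concentration somewhere between 10 and 100 µM)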; recombinant MKP-1, OMFP hydrolysis fluorescence; Dual specificity protein phosphatase 1 (Homo sapiens), P28562;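 active = inhibition above about 50%, limit read from the data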;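 also: 0% = DMSO max control wells and 100% = wells with enzyme stopped by NaOH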
PKA inh = inhibitors of human PKA kinase activity, primary screen, biochemical, ATP-depletion luminescence, Kemptide substrate | 65,000 compounds, 0.1% hits | inhibition, % at 6 µM | cAMP-dependent protein kinase catalytic subunit alpha (Homo sapiens), P17612 | PKA Kemptide phosphorylation, Kinase-Glo ATP luminescence;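 active = inhibition above the screen-wide mean inhibition plus 3 SD, cut at about 21% in these data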
Cdc25B block = inhibitors of Cdc25B phosphatase catalytic domain, primary screen, biochemical, OMFP fluorescence. M-phase inducer phosphatase 2 (Homo sapiens), P30305. recombinant Cdc25B, OMFP fluorescence Ex485/Em525. inhibition, %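 (compounds tested at 10 µM final in the well)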. 65,000 compounds, 0.1% hits. AID 368, 2006; in the data active = inhibition above about 50%
An asterisk follows results filed as active; / = no result given. A selection: hits, their analogues and other compounds. The true share with any hit is near 1%.

SMILES	JNK3 inh	Hsp90 block	ROCK2 inh	DUSP1 inh	PKA inh	Cdc25B block
COc1ccc(CC(=O)Nc2nc3ccccc3s2)cc1S(=O)(=O)N1CCOCC1	37*	-3	6	6	11	-7
CC(Sc1cccc2cccc(C(=O)O)c12)C(=O)O (stereo not drawn)	2	-3	6	-16	10	-2
COc1cc(N)c2ncccc2c1	/	17	/	/	/	/
CCOc1ccc(Nc2cc(C)nc(-n3nc(C)cc3C)n2)cc1	2	-1	7	-5	3	6
CCCCCCCC/C=C\CCCCCCCC(=O)NCCc1ccc(O)c(O)c1	/	84*	/	/	/	/
[Li+]	/	1	/	/	/	/
c1ccc(-c2n[nH]c3ccccc23)cc1	84*	-4	-6	10	9	-3
CCn1c(SCC(=O)Nc2nc3ccc(OC)cc3s2)nc2c1c(=O)n(C)c(=O)n2C	2	-2	5	50*	-4	2
Cc1ccc(S(=O)(=O)C(CCC(=O)N2CCOCC2)S(=O)(=O)c2ccc(C)cc2)cc1	-3	88*	1	-8	8	-1
COc1ccc2ncn(-c3ccccc3)c2c1	30*	0	-2	-6	11	16
CCCCOc1ccc(C(=O)NCC(=O)NCC(=O)OCC)cc1	-3	0	5	-25	3	91*
N=C1Sc2ccccc2C2=NCCCN12	/	-2	/	/	/	/
CC(Sc1ccc2ccccc2n1)C(=O)O (stereo not drawn)	39*	-1	9	-19	7	27
CCOC(=O)CNC(=O)CNC(=O)c1ccc(OC)cc1	-2	2	-15	-2	-2	6
COC(=O)c1sccc1NC(=O)C1CC=CCC1C(=O)O (stereo not drawn)	28*	2	9	26	13	0
CCc1cccc(N(C)C(N)=Nc2cccc3ccccc23)c1	/	4	/	/	/	/
CC(C)C(NC(=O)C1CCCCC1)C(=O)Nc1ccc2c(c1)OCCO2 (stereo not drawn)	2	3	1	2	3	-5
CCC(=O)N1CCN=C1SCc1ccc(Cl)cc1	-2	5	0	4	-1	2
O=C1C(C=Nc2ccccc2O)=C(O)c2ccccc21	35*	7	4	-11	8	-11
Oc1cc(O)c2c(c1)O[C@H](c1ccc(O)c(O)c1)[C@@H](O)C2	/	70*	/	/	/	/
CCOC(=O)C(CC)n1cnc2sc3c(c2c1=O)CCC3 (stereo not drawn)	-7	2	3	-24	-2	84*
Cc1ccc(NC(=O)CC2SCCNC2=O)cc1Cl (stereo not drawn)	-3	54*	9	-20	4	-1
Nc1ncnc2c1ncn2[C@@H]1O[C@H](COP(=O)(O)OP(=O)(O)OP(=O)(O)OP(=O)(O)OC[C@@H]2O[C@H](n3cnc4c(N)ncnc43)C(O)[C@@H]2O)[C@H](O)C1O (stereo partly drawn)	/	11	/	/	/	/
COc1cc(/C=C(\C#N)C(=O)c2ccc(O)c(O)c2)cc(I)c1O	/	73*	/	/	/	/
O=C(O)CC1CCCc2ccccc2C1O (stereo not drawn)	/	-5	/	/	/	/
SMILES	JNK3 inh	Hsp90 block	ROCK2 inh	DUSP1 inh	PKA inh	Cdc25B block
NC(=O)C(=O)O	/	0	/	/	/	/
Cn1c(C(=O)N2CCCC(C(=O)N3CCN(C(=O)c4ccco4)CC3)C2)cc2sccc21 (stereo not drawn)	-3	-1	84*	6	-7	-6
O=C(O)CCCCCC[C@H]1C(=O)NC(=O)N1CC[C@@H](O)C1CCCCC1	/	2	/	/	/	/
Cc1ccc(C(=O)O[C@H](C(=O)O)[C@H](OC(=O)c2ccc(C)cc2)C(=O)O)cc1 (tested in a mixture with another compound)	/	-1	/	/	/	/
O=c1c(O)c(-c2cc(O)c(O)c(O)c2)oc2cc(O)cc(O)c12	/	100*	/	/	/	/
COC(=O)c1cc(NC2c3ncccc3C(=O)N2Cc2ccccc2)cc(C(=O)OC)c1 (stereo not drawn)	2	2	1	32	7	-27
CN(C)C(=O)/N=N/C(=O)N(C)C	/	6	/	/	/	/
